Results filed as inconclusive are left out. Activity calls are given as the source filed them. Unless noted, calls come from the whole dose curve; as a rule, active = well fitted curve in the direction sought with a large enough effect in the repeat runs; inconclusive = weak or mixed curves; inactive = no such curve, though single readings can be large; an effect the other way counts as inactive or inconclusive.
Legend:
[1] = qHTS assay to identify small molecule agonists of the peroxisome proliferator-activated receptor delta (PPARd) signaling pathway - cell viability counter screen (AID 743211); note: % is set by controls: 0 for no effect and ±100 for the full control effect; nearly all actives have a fitted effect of over 55% in size
Summary of the method: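 PPARd-bla HEK293H cells (3000/well) were pre-incubated 5 h at 37 C, then exposed to compound for 17 h at 37 C. After 2 h with LiveBLAzer substrate, CellTiter-Glo was added to the same wells; luminescence read after 30 min at room temperature.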

[2] = biological target: Peroxisome proliferator-activated receptor delta (Homo sapiens) (UniProt Q03181); assay: qHTS assay to identify small molecule agonists of the peroxisome proliferator-activated receptor delta (PPARd) signaling pathway (AID 743212; calls by dose curve; note: % is set by controls: 0 for no effect and ±100 for the full control effect)
Summary of the method: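 Beta-lactamase reporter read by fluorescence (LiveBLAzer B/G FRET, 2 h, room temperature). Test agents, in DMSO, incubated at 37 C with PPARd-bla HEK293H cells.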

[3] = qHTS assay to identify small molecule antagonists of the peroxisome proliferator-activated receptor delta (PPARd) signaling pathway - cell viability counter screen (AID 743213); note: % is set by controls: 0 for no effect and ±100 for the full control effect; nearly all actives have a fitted effect of over 50% in size
Summary of the method: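 Cytotoxicity counter screen: CellTiter-Glo luminescence read 30 min after addition, in the same wells as the reporter assay. There, PPARd UAS-bla HEK293H cells (3000/well) were treated 17 h at 37 C with compound and 300 nM L165041.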

[4] = biological target: Peroxisome proliferator-activated receptor delta (Homo sapiens) (UniProt Q03181); assay: qHTS assay to identify small molecule antagonists of the peroxisome proliferator-activated receptor delta (PPARd) signaling pathway (AID 743215; active = well fitted inhibition curve with a large enough effect in the signal ratio in the repeat runs, not every such curve was filed as active; the % refers to the signal ratio;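 note: cells stimulated with agonist L165041 at 300 nM final during compound exposure; series mostly up to about 62 µM; % is set by controls: 0 for no effect and ±100 for the full control effect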)
Summary of the method: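 Cells: HEK293H with a UAS-driven beta-lactamase reporter responsive to PPARd. Compounds were co-added with L165041 (300 nM, final) and incubated 17 h at 37 C before a 2 h room-temperature FRET substrate step and fluorescence reading.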

[5] = qHTS assay to identify small molecule agonists of the farnesoid-X-receptor (FXR) signaling pathway - cell viability counter screen (AID 743218); note: % is set by controls: 0 for no effect and ±100 for the full control effect; nearly all actives have a fitted effect of over 45% in size
Summary of the method: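 Cells were seeded, left 5 h at 37 C and 5% CO2, then dosed with compound in DMSO for 16 h. After the beta-lactamase FRET read, CellTiter-Glo was added and luminescence measured 30 min later.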

[6] = qHTS assay to identify small molecule agonists of the vitamin D receptor (VDR) signaling pathway - cell viability counter screen (AID 743224); note: series mostly up to about 63 µM; % is set by controls: 0 for no effect and ±100 for the full control effect; nearly all actives have a fitted effect of over 50% in size
Summary of the method: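 Cells: VDR-bla, 2,000/well, settled 4 h. Treatment: compounds in DMSO, 16 h, 37C/5% CO2. Readout: CellTiter-Glo luminescence after 30 min RT.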

[7] = qHTS assay to identify small molecule antagonists of the vitamin D receptor (VDR) signaling pathway - cell viability counter screen (AID 743225); note: % is set by controls: 0 for no effect and ±100 for the full control effect; nearly all actives have a fitted effect of over 50% in size
Summary of the method: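 VDR-UAS-bla HEK 293T cells were plated and incubated 4 h at 37C, then dosed with compound plus 3 nM (final) 1-alpha,25-dihydroxyvitamin D3 for 16 h. After the 2 h beta-lactamase read, viability in the same wells was read as CellTiter-Glo luminescence after 30 min at room temperature.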

[8] = qHTS assay to identify small molecule agonists of the NFkB signaling pathway (AID 1159509; active = well fitted curve in the direction sought with a large enough effect in the signal ratio in the repeat runs, not every such curve was filed as active; the % refers to the signal ratio; note: series mostly up to about 61 µM; % is set by controls: 0 for no effect and ±100 for the full control effect)
Summary of the method: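 Beta-lactamase reporter assay run in quantitative high-throughput format on an NF-kB-responsive ME-180 line, with 5 hr compound treatment and a FRET-based blue/green fluorescence readout.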

[9] = qHTS assay to identify small molecule agonists of the NFkB signaling pathway - cell viability counter screen (AID 1159515; calls by dose curve; note: series mostly up to about 61 µM; % is set by controls: 0 for no effect and ±100 for the full control effect; nearly all actives have a fitted effect of over 55% in size)
Summary of the method: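 Cells are seeded (2,000 NFkB-bla ME-180 per well), rested overnight, and dosed with DMSO-dissolved compounds for 5 hr at 37 C. Viability is then read by CellTiter-Glo luminescence after 30 min at room temperature.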

[10] = qHTS assay to identify small molecule agonists of the endoplasmic reticulum stress response signaling pathway (AID 1159516; active = well fitted activation curve with a large enough effect in the signal ratio in the repeat runs, not every such curve was filed as active; the % refers to the signal ratio; note: % is set by controls: 0 for no effect and ±100 for the full control effect)
Summary of the method: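 Cells are seeded at 1,500 per well and incubated overnight. Compounds in DMSO are added for 5 hr at 37 C, then beta-lactamase FRET substrate for 2 hr at room temperature, and fluorescence at 460 and 530 nm is measured.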

[11] = qHTS assay to identify small molecule agonists of the endoplasmic reticulum stress response signaling pathway - cell viability counter screen (AID 1159517; calls by dose curve;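 note: HeLa cells carrying an ER stress response element beta-lactamase reporter; series mostly up to about 61 µM; % is set by controls: 0 for no effect and ±100 for the full control effect; nearly all actives have a fitted effect of over 50% in size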)
Summary of the method: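 Cytotoxicity of test compounds toward ESRE-bla HeLa cells was assessed after 5 hr exposure. The luminescent CellTiter-Glo signal was measured 30 min after reagent addition.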

[12] = qHTS assay to identify small molecule antagonists of the retinoid-related orphan receptor gamma (ROR-gamma) signaling pathway - cell viability counter screen (AID 1159520)
Summary of the method: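 Tet-on ROR gamma CHO cells (1,000/well) were plated 4 hr, given compounds in DMSO for 2 hr at 37 C, then induced with 1 uM final doxycycline for 16 hr. Viability was read as ATP by CellTiter-Glo luminescence after 30 min.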

[13] = biological target: Nuclear receptor ROR-gamma (Homo sapiens) (UniProt P51449); assay: qHTS assay to identify small molecule antagonists of the retinoid-related orphan receptor gamma (ROR-gamma) signaling pathway (AID 1159521)
Summary of the method: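 Tet-on ROR-gamma CHO cells with ROR response element-luciferase reporter; compounds added 2 hr before 1 uM doxycycline induction, then 16 hr at 37 C. Antagonism scored as decreased ONE-Glo luminescence.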

[14] = qHTS assay to identify small molecule agonists of the AP-1 signaling pathway - cell viability counter screen (AID 1159525; calls by dose curve; note: nearly all actives have a fitted effect of over 55% in size)
Summary of the method: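 Each titration point was normalised to DMSO and tetra n-octyl ammonium bromide controls. The read was Cell Titer Glo luminescence after 30 min at RT, following 5 h compound exposure of ME-180 AP-1-bla cells at 37 °C.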

[15] = qHTS assay to identify small molecule agonists of the AP-1 signaling pathway (AID 1159526; calls by dose curve; note: % is set by controls: 0 for no effect and ±100 for the full control effect)
[16] = biological target: Bile acid receptor (Homo sapiens) (UniProt Q96RI1); assay: qHTS assay to identify small molecule antagonists of the farnesoid-X-receptor (FXR) signaling pathway (AID 743217; active = well fitted inhibition curve with a large enough effect in the signal ratio in the repeat runs, not every such curve was filed as active; the % refers to the signal ratio; note: % is set by controls: 0 for no effect and ±100 for the full control effect)
Summary of the method: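 Cells carrying a UAS-driven beta-lactamase reporter (GeneBLAzer FXR-UAS-bla HEK 293T) were plated and rested 5 h at 37 °C. Compounds in DMSO were added alongside chenodeoxycholic acid agonist at 50 uM final and left 16 h at 37 °C before FRET substrate readout.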

[17] = biological target: Bile acid receptor (Homo sapiens) (UniProt Q96RI1); assay: qHTS assay to identify small molecule agonists of the farnesoid-X-receptor (FXR) signaling pathway (AID 743220; active = well fitted activation curve with a large enough effect in the signal ratio in the repeat runs, not every such curve was filed as active; the % refers to the signal ratio; note: % is set by controls: 0 for no effect and ±100 for the full control effect)
Summary of the method: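 FXR-UAS-bla HEK 293T cells carrying a UAS-driven beta-lactamase reporter were plated for 5 h at 37C/5% CO2, then exposed to DMSO-dissolved Tox21 10K compounds for 16 h at 37C. A LiveBLAzer B/G FRET substrate was loaded for 2 h at room temperature before fluorescence reading.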

[18] = biological target: Vitamin D3 receptor (Homo sapiens) (UniProt P11473); assay: qHTS assay to identify small molecule agonists of the vitamin D receptor (VDR) signaling pathway (AID 743222; calls by dose curve; note: % is set by controls: 0 for no effect and ±100 for the full control effect)
Summary of the method: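 Cells carrying a VDR-driven beta-lactamase reporter are seeded at 2,000 per well and rested 4 h. Compounds in DMSO are added for 16 h at 37C, and FRET substrate fluorescence is measured after 2 h at room temperature.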

[19] = biological target: Vitamin D3 receptor (Homo sapiens) (UniProt P11473); assay: qHTS assay to identify small molecule antagonists of the vitamin D receptor (VDR) signaling pathway (AID 743223; active = well fitted inhibition curve with a large enough effect in the signal ratio in the repeat runs, not every such curve was filed as active; the % refers to the signal ratio; note: % is set by controls: 0 for no effect and ±100 for the full control effect)
Summary of the method: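 VDR-bla cells were treated with compound plus 3 nM final 1alpha,25-dihydroxyvitamin D3 for 16 h at 37C. Beta-lactamase reporter read by B/G FRET substrate fluorescence after 2 h at room temperature. qHTS format.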

[20] = qHTS assay to identify small molecule antagonists of the farnesoid-X-receptor (FXR) signaling pathway - cell viability counter screen (AID 743221; active = well fitted cell-killing curve with a large enough effect in the repeat runs, not every such curve was filed as active)
Summary of the method: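 GeneBLAzer FXR-UAS-bla HEK 293T cells, compound plus chenodeoxycholic acid (50 uM final), 16 h at 37 C. CellTiter-Glo added to the same wells after the beta-lactamase read; luminescence read after 30 min at room temperature as viability.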

Vitamin D3 receptor (Homo sapiens), sequence (P11473 whole entry, looked up): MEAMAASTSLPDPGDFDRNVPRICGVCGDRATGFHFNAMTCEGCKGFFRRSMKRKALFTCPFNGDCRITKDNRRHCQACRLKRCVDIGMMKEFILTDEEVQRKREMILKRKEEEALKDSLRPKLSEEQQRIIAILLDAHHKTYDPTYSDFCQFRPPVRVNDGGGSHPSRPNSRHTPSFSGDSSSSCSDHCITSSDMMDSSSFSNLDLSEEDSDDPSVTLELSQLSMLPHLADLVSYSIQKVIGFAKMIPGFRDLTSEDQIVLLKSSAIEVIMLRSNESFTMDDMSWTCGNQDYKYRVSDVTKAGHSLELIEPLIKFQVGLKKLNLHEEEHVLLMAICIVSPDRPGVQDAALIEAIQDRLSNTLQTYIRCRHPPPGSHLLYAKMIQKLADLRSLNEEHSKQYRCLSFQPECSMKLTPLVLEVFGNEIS
Bile acid receptor (Homo sapiens), sequence (Q96RI1 whole entry, looked up): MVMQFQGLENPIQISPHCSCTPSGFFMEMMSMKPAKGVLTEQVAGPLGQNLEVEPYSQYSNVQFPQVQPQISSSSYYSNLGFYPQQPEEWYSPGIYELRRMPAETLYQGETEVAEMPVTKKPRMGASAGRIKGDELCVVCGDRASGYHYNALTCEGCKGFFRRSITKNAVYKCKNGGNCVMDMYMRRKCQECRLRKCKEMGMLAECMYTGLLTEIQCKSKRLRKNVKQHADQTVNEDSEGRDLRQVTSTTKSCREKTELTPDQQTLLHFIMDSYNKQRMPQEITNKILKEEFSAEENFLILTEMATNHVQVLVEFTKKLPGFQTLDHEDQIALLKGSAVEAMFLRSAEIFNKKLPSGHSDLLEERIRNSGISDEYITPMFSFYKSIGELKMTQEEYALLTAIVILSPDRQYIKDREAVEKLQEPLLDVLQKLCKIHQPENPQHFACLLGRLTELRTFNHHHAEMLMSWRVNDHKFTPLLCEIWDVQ
Peroxisome proliferator-activated receptor delta (Homo sapiens), sequence (Q03181 whole entry, looked up): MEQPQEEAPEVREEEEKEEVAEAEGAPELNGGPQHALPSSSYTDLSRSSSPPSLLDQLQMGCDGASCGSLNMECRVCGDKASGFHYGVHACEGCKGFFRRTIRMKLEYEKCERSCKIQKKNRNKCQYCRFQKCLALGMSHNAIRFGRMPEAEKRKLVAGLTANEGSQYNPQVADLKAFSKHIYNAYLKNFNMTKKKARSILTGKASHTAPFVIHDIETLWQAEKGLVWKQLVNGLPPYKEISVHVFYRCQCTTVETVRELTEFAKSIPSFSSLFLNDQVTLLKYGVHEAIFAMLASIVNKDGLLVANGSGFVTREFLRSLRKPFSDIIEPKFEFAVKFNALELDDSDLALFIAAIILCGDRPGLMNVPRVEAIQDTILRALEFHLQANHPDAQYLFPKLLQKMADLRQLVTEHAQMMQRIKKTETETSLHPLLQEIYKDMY

O=C(CN1CCNCC1)NC1CCCCC1
inactive: outcome [1] | outcome [2] | outcome [3] | outcome [4] | outcome [5] | outcome [6] | outcome [7] | outcome [8] | outcome [9] | outcome [10] | outcome [11] | outcome [12] | outcome [13] | outcome [14] | outcome [15]

CC1c2ccccc2CN1NC(=O)c1ccc(Cl)c(S(N)(=O)=O)c1 (configuration not stated)
inactive: outcome [1] | outcome [2] | outcome [3] | outcome [16] | outcome [5] | outcome [17] | outcome [18] | outcome [19] | outcome [6] | outcome [7] | outcome [8] | outcome [9] | outcome [10] | outcome [11] | outcome [12] | outcome [13] | outcome [14] | outcome [15]

NCC1(Cc2noc(=O)[nH]2)CCCCC1
inactive: outcome [1] | outcome [2] | outcome [3] | outcome [4] | outcome [5] | outcome [18] | outcome [19] | outcome [6] | outcome [7] | outcome [8] | outcome [9] | outcome [10] | outcome [11] | outcome [12] | outcome [13] | outcome [14] | outcome [15]

CCO
inactive: outcome [1] | outcome [2] | outcome [16] | outcome [5] | outcome [17] | outcome [20] | outcome [18] | outcome [19] | outcome [6] | outcome [7] | outcome [8] | outcome [9] | outcome [10] | outcome [11] | outcome [12] | outcome [13] | outcome [14] | outcome [15]

CCCCCCCCCCCCCCCCCCOCCO
inactive: outcome [1] | outcome [2] | outcome [4] | outcome [16] | outcome [5] | outcome [17] | outcome [20] | outcome [18] | outcome [19] | outcome [6] | outcome [7] | outcome [8] | outcome [9] | outcome [10] | outcome [11] | activity, negative = cytotoxicity [12] -10.1% [at 19 µM] | activity change, negative = inhibition [13] -12.9% [at 19 µM] | viability change, negative = cytotoxic [14] -27.1% [at 15.8 µM] | activation [15] 0.248% [at 15.8 µM]

Cc1cc(-c2ccccc2)nnc1NCCN1CCOCC1
inactive: outcome [1] | outcome [2] | outcome [5] | outcome [20] | outcome [18] | outcome [19] | outcome [7] | outcome [8] | outcome [9] | outcome [10] | outcome [11] | outcome [12] | outcome [13] | outcome [14] | outcome [15]

CC1=C(C(=O)O)N2C(=O)[C@@H](NC(=O)[C@H](N)c3ccccc3)[C@H]2SC1
inactive: outcome [1] | outcome [2] | outcome [3] | outcome [18] | outcome [19] | outcome [7] | outcome [8] | outcome [9] | outcome [10] | outcome [11] | outcome [12] | outcome [13] | outcome [14] | outcome [15]

C=CC/C=C/C
inactive: outcome [1] | outcome [2] | outcome [3] | outcome [16] | outcome [5] | outcome [17] | outcome [6] | outcome [7] | outcome [8] | outcome [9] | outcome [10] | outcome [11] | outcome [12] | outcome [13] | outcome [14] | outcome [15]

From PubChem BioAssay (Tox21)
